The source of these data is PubChem BioAssay (NCI).

About 83,000 compounds went through this panel and 20% of them were active in at least one assay; those are over-represented in the sample as a whole.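 Growth was measured after 48 h exposure to one concentration of compound in 96-well plates. Values under 10 count as active.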 A number with no mark means an inactive call. Activity calls are given as the source filed them.

Assay in all cases: NCI-60 one-dose screen, 48 h (100 = growth as untreated, 0 = no growth, -100 = all killed)
What all share (settings): 10 µM unless noted

Assay [1] deals with SR leukemia.
The subject of assay [2] is RPMI-8226 leukemia.
Assay [3] concerns OVCAR-8 ovarian.
In assay [4] the test system is OVCAR-5 ovarian.
In assay [5] the test system is OVCAR-4 ovarian.
Assay [6] concerns SK-OV-3 ovarian.
In assay [7] the test system is IGROV1 ovarian.
Assay [8] concerns OVCAR-3 ovarian.
The subject of assay [9] is HS 578T breast.
Assay [10] relates to NCI/ADR-RES ovarian.
Assay [11] relates to T-47D breast.
The subject of assay [12] is MDA-MB-435 melanoma.
Assay [13] relates to SW-620 colon.
Assay [14] deals with MCF7 breast.
In assay [15] the test system is HCT-116 colon.
The test system of assay [16] is HCC-2998 colon.
Assay [17] concerns KM12 colon.
Assay [18] concerns BT-549 breast.

With `Cn1cc(-c2nonc2-c2c[nH]c3ccc(F)cc23)c2cc(Br)ccc21`, the growth in [1] is 27%; in [2] it was 46%; in assay [3], 40.5%; in assay [4], 58.7%; in assay [5] it was 43.8%; in assay [6] it was 64.4%. The growth in [7] was 64%; in [8], 60.3%; in assay [9], 63.2%; in assay [10], 42.1%; in assay [11], 14.8%; in assay [12], 51%. In addition, the growth in [13] was 64.5%; in assay [14] it was 32.2%; in [15], 35.1%; in assay [16] it was 40.1%; in assay [17], 29.4%.

Turning to `Cc1ccc(/C=C/C(=O)c2ccc(NC(=O)CSc3nc4c([nH]3)c(=O)n(C)c(=O)n4C)cc2)c(C)c1`, the growth was 30.4% in assay [1]; 52.6% in assay [2]; 40.3% in [3]; 124% in assay [4]; 36.9% in [5]; 30.9% in [6]. For the same compound, the growth in [7] was 36.3%; in assay [9] it was 27.4%; in assay [10], 82.7%; in assay [11] it was 37.2%; in assay [18], 69.9%; in [12], 60.7%. Moreover, the growth is 49% in assay [13]; 39.8% in [14]; 5.13% (active) in [15]; 45.1% in assay [16]; 37.5% in assay [17].

Take `COc1cc(-c2cc(-c3ccc(Nc4ncnc5cc(Cl)ccc45)cc3)nc(N3CCN(C)CC3)n2)cc(OC)c1OC`: the growth is 42.7% in assay [1]; 76.2% in [2]; 35.1% in assay [3]; 103% in assay [4]; 58.9% in [5]; 114% in [6]. The growth in [7] was 81.3%; in assay [9] it was 73.2%; in assay [10], 85.3%; in assay [11] it was 99.3%; in [18], 94.5%; in [12] it was 102%. The growth in assay [13] is 72.4%; in assay [14], 53.8%; in [15] it was 64%; in [16] it was 110%; in assay [17], 86.1%.

Regarding `CCOC(=O)c1c(-c2ccc(Cl)cc2)c(C#N)c2c(C#N)c(N)nn2c1N`, the growth in [1] is 11.9%; in assay [2], 49.3%; in assay [3] it was 75.9%; in assay [4], 83.4%; in assay [5], 77.3%; in assay [6], 84.1%. In addition, the growth in assay [7] was 62.2%; in assay [8], 65.4%; in assay [9], 75.3%; in assay [10] it was 63.1%; in assay [11], 46.5%; in assay [12], 5.38% (active). The growth in assay [13] was 52.6%; in assay [14] it was 37.6%; in assay [15] it was 59.5%; in assay [16], 83.6%; in [17] it was 58.7%.

For `O=C(CCCCl)NNc1nccc(Nc2ccc(S(=O)(=O)Nc3ccncc3)cc2)n1`, the growth in assay [1] was 95%; in [2] it was 104%; in assay [3], 106%; in assay [4], 103%; in assay [5], 101%; in assay [6] it was 101%. For the same compound, the growth in [7] was 101%; in assay [8], 104%; in assay [9] it was 112%; in [10], 99.8%; in assay [11], 94.1%; in assay [12] it was 107%. The growth was 113% in assay [13]; 93.4% in [14]; 97.1% in assay [15]; 103% in assay [16]; 101% in assay [17].

On to `CCOC(=O)C/C(=N\Nc1cc(=O)[nH]c2ccc(Cl)cc12)C(=O)OCC`, for which the growth in [1] is 47%; in assay [2], 57.2%; in assay [3] it was 110%; in assay [4] it was 98.9%; in assay [5], 107%; in assay [6] it was 123%. Besides, the growth was 97.6% in assay [7]; 110% in assay [8]; 94.9% in assay [9]; 95.8% in assay [10]; 102% in assay [11]; 99.3% in assay [18]. The growth was 96.5% in [14], 100% in assay [15], 97.4% in [16] and 102% in [17].

In the case of `COc1cc(-c2nc3occn3c2-c2ccnc(NCCCNS(=O)(=O)c3ccccc3)n2)ccc1F`, the growth in assay [1] was 56.4%; in assay [2], 5.21% (active); in assay [3], 21.9%; in assay [4] it was 111%; in [5], 33%; in assay [6], 59.2%. The growth is 49.8% in assay [7]; 75.6% in assay [9]; 20.5% in [10]; 8.36% (active) in [11]; 29.7% in [18]; 9.04% (active) in assay [12]. For the same compound, the growth in [13] is 65.2%; in assay [14] it was 20.5%; in assay [15] it was 34.3%; in [16] it was 69.1%; in assay [17], 30%.

For `COC(=O)Cc1nc(C#N)c(N(C)C)o1`, the growth in assay [1] was 94.9%; in assay [2], 102%; in assay [3], 101%; in assay [4] it was 94.7%; in assay [5], 107%; in assay [6], 92.7%. The growth in assay [8] is 109%; in [9], 87.1%; in [10], 101%; in [11] it was 89.6%; in assay [18], 92.6%; in assay [12], 103%. The growth was 95.9% in assay [13]; 94.9% in assay [14]; 97.1% in assay [15]; 103% in assay [16]; 94.7% in assay [17].

Take `O=C1NC(=C(Cl)Cl)/C(=N/S(=O)(=O)NCCc2c[nH]c3ccccc23)N1`: the growth in [1] is 53.3%; in assay [2], 14.8%; in assay [3], 92.9%; in [4] it was 48.3%; in [5], 58.6%; in assay [6] it was 62.2%. The growth in assay [8] was -25.8% (active); in [9], 27.3%; in assay [10] it was 67.9%; in assay [11] it was 47.1%; in assay [18] it was 9.16% (active); in assay [12], 25.1%. Also, the growth in assay [13] was 54.3%; in assay [14], 14.2%; in assay [15], 34.9%; in assay [16], 98.3%; in assay [17] it was -4.6% (active).
